Assay results reported in PubChem BioAssay (NCATS).
Values joined by “and” are separate entries in the source; they are usually repeats but may differ in a detail not shown here. Equal values may be shown once. Results filed as inconclusive are left out. A call without a number means that no potency is given here. Values without a mark were called inactive. Active and inactive are the calls of the source. Unless noted, calls follow the shape of the full dose curve.

What was measured:
[1] = target: Bile acid receptor (Homo sapiens) (UniProt Q96RI1); assay: qHTS assay for small molecule antagonists of farnesoid X receptor signaling (AID 588526)
Summary of the method: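 Concentration-response titrations were fitted to the Hill equation for half-maximal inhibition and maximal response, with data normalised to 50 uM chenodeoxycholic acid and DMSO control wells. Cells: FXR-UAS-bla HEK293T, dialyzed FBS.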

[2] = target: Peroxisome proliferator-activated receptor delta (Homo sapiens) (UniProt Q03181); assay: qHTS assay for small molecule antagonists of peroxisome proliferator-activated receptor delta signaling (AID 588535; active = well fitted inhibition curve with a large enough effect in the signal ratio, with a control signal flat, not every such curve was filed as active; the % refers to the signal ratio)
Summary of the method: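 Reporter: UAS-bla under PPAR-delta response element, HEK293T host. Medium: 2% charcoal/dextran FBS. Dosing: titration, 18 hrs, 37 C. Detection: CCF4, 2 hrs RT, 405 ex/460 and 530 em.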

[3] = target: Peroxisome proliferator-activated receptor gamma (Homo sapiens) (UniProt P37231); assay: qHTS assay for small molecule antagonists of peroxisome proliferator-activated receptor gamma signaling (AID 588537; active = well fitted inhibition curve with a large enough effect in the signal ratio, with a control signal flat, not every such curve was filed as active; the % refers to the signal ratio;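 also: reporter cells co-stimulated with 50 nM rosiglitazone agonist during compound treatment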)
Summary of the method: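 We seeded GeneBLAzer HEK293 reporter cells at 3000 per well, allowed 6-6.5 h attachment at 37 C, then co-treated with test compound titrations and 50 nM rosiglitazone overnight (16 h). Inhibition was quantified from 460/530 nm emission ratios.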

[4] = qHTS assay for small molecule activators of the p53 signaling pathway (AID 651743; active = well fitted activation curve with a large enough effect in the signal ratio, not every such curve was filed as active; the % refers to the signal ratio; also: series mostly up to about 92 µM); settings: HCT-116 p53RE-bla, beta-lactamase FRET ratio, 16 h; activation: active compounds read high
Summary of the method: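 Cell-based beta-lactamase reporter (p53 response elements, HCT-116 background). After a 5-hour preincubation, cells received compound for 16 hours at 37 C; substrate development ran 2 hours at room temperature.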

[5] = qHTS assay for small molecule agonists of the antioxidant response element (ARE) signaling pathway measured by Nrf2-dependant transcriptional activity (AID 720636; active = well fitted activation curve with a large enough effect in the repeat runs;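 also: HepG2 cells with an ARE-driven luciferase reporter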)
Summary of the method: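 Cells: ARE-luc HepG2 with Nrf2-responsive luciferase. Medium contained 1% dialyzed FBS. Compound exposure lasted 16 hr at 37 C and 5% CO2, followed by ONE-Glo luciferase detection.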

[6] = target: Glucocorticoid receptor (Homo sapiens) (UniProt P04150); assay: qHTS assay for small molecule antagonists of glucocorticoid receptor signaling (AID 588533; active = well fitted inhibition curve with a large enough effect in the signal ratio, with a control signal flat, not every such curve was filed as active; the % refers to the signal ratio;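 also: cells stimulated with 2 nM dexamethasone as agonist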)
Summary of the method: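 Antagonist-mode qHTS: compound titrations added to GRE-bla HeLa cells, then dexamethasone 2 nM final; 18 h, 37 C. CCF4 FRET fluorescence normalized to dexamethasone and DMSO; IC50 from Hill fit.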

[7] = qHTS assay for small molecule agonists of the antioxidant response element (ARE) signaling pathway (AID 651741; active = well fitted activation curve with a large enough effect in the signal ratio; the % refers to the signal ratio; also: potency is read from the fitted curve at half-maximal effect)
Summary of the method: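 Compounds in DMSO are pinned onto HepG2 ARE-bla cells (2,000/well) that were preincubated 5 h; plates stay 16 h at 37 C, then beta-lactamase activity is detected with LiveBLAzer B/G substrate by fluorescence.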

[8] = target: Androgen receptor (Homo sapiens) (UniProt P10275); assay: qHTS assay for small molecule agonists of androgen receptor signaling (AID 588515; active = well fitted curve in the direction sought with a large enough effect in the signal ratio, with a control signal flat; the % refers to the signal ratio); settings: AR-UAS-bla HEK293, beta-lactamase ratio, agonist 16 h; activation: active compounds read high
Summary of the method: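 EC50 and efficacy came from Hill fits of titrations (up to 92 uM) normalized to 30 nM R1881 as 100% and DMSO as 0%. Compound exposure was 16 h at 37 C on AR-UAS-bla HEK293 cells, with a 405/460/530 nm CCF4 fluorescence read.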

[9] = target: Androgen receptor (Homo sapiens) (UniProt P10275); assay: qHTS assay for small molecule antagonists of androgen receptor signaling (AID 588516; active = well fitted curve in the direction sought with a large enough effect in the signal ratio, with a control signal flat, not every such curve was filed as active; the % refers to the signal ratio)
Summary of the method: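 AR-UAS-bla-GripTite HEK 293 cells (2000/well, 5 h at 37 C) received compound titrations, then R1881 at 10 nM final; after 16 h at 37 C, CCF4 dye 2 h RT, beta-lactamase fluorescence read; IC50 from Hill fits.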

[10] = target: Vitamin D3 receptor (Homo sapiens) (UniProt P11473); assay: qHTS assay for small molecule agonists of vitamin D receptor signaling (AID 588543)
Summary of the method: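 GeneBLAzer VDR-UAS-bla HEK293T cells in 2% charcoal-stripped FBS medium were dosed with compound titrations for 16 h at 37 °C; CCF4 β-lactamase readout (405 nm ex, 460/530 nm em). EC50 and efficacy from Hill fits, normalized to 50 nM calcitriol (100%) and DMSO (0%).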

Chain of Vitamin D3 receptor (Homo sapiens) (P11473 whole entry, looked up): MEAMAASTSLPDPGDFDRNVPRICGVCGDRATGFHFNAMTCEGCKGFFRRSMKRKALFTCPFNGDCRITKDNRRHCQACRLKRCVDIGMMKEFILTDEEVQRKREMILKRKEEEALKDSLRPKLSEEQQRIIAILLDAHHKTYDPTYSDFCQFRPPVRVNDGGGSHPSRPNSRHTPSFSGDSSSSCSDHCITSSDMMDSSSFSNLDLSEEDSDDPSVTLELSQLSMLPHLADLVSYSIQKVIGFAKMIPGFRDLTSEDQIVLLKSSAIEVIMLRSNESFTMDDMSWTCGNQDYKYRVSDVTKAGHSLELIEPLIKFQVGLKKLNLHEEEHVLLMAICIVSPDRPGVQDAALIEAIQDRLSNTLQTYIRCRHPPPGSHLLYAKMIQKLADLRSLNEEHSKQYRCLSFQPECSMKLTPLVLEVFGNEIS
Chain of Androgen receptor (Homo sapiens) (P10275 whole entry, looked up): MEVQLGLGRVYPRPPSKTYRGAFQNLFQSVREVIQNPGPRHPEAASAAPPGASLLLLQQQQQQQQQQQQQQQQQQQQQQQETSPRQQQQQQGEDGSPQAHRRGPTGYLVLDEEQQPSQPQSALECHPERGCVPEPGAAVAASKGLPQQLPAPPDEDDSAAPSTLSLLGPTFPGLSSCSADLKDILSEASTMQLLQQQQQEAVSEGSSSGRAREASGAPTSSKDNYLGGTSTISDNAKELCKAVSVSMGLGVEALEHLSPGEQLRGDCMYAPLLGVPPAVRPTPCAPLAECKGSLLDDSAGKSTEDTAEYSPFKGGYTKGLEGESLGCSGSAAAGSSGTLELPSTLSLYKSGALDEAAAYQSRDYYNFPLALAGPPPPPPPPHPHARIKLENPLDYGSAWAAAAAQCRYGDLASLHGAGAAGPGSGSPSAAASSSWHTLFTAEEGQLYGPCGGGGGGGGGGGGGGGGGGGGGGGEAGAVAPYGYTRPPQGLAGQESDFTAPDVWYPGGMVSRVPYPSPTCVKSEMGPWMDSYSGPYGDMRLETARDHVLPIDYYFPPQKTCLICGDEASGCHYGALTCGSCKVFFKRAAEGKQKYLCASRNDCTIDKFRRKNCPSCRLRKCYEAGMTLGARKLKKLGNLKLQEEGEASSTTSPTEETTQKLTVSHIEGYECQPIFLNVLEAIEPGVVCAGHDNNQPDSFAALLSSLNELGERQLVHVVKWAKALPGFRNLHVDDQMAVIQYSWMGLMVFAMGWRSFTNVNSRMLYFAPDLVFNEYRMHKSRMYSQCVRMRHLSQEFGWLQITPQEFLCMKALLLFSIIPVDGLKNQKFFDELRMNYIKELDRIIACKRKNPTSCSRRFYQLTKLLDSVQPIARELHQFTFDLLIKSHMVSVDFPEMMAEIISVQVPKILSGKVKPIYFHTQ
Chain of Bile acid receptor (Homo sapiens) (Q96RI1 whole entry, looked up): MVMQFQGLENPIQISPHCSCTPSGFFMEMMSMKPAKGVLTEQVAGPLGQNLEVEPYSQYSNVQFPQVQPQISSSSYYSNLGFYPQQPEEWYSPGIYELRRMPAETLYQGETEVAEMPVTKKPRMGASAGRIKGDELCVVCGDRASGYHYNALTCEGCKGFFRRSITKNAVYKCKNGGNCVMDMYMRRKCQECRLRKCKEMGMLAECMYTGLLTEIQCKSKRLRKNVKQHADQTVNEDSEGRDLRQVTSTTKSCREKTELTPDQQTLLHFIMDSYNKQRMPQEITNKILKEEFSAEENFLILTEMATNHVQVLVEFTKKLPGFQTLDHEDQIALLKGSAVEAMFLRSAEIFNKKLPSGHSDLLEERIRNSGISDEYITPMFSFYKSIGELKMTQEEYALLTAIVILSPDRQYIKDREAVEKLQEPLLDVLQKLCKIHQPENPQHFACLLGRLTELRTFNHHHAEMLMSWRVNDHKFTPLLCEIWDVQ
Chain of Peroxisome proliferator-activated receptor delta (Homo sapiens) (Q03181 whole entry, looked up): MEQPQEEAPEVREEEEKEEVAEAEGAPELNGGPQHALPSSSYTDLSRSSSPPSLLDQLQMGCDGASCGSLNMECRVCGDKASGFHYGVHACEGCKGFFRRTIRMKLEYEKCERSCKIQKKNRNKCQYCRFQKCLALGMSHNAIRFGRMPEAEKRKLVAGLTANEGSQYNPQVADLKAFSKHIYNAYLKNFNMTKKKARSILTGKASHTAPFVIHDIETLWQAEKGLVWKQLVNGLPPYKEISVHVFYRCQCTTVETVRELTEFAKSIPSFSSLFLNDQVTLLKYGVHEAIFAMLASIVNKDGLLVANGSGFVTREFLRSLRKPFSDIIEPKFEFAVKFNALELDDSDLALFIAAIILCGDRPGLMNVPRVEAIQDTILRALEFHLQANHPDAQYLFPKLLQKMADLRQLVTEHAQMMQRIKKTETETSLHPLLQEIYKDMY
Chain of Glucocorticoid receptor (Homo sapiens) (P04150 whole entry, looked up): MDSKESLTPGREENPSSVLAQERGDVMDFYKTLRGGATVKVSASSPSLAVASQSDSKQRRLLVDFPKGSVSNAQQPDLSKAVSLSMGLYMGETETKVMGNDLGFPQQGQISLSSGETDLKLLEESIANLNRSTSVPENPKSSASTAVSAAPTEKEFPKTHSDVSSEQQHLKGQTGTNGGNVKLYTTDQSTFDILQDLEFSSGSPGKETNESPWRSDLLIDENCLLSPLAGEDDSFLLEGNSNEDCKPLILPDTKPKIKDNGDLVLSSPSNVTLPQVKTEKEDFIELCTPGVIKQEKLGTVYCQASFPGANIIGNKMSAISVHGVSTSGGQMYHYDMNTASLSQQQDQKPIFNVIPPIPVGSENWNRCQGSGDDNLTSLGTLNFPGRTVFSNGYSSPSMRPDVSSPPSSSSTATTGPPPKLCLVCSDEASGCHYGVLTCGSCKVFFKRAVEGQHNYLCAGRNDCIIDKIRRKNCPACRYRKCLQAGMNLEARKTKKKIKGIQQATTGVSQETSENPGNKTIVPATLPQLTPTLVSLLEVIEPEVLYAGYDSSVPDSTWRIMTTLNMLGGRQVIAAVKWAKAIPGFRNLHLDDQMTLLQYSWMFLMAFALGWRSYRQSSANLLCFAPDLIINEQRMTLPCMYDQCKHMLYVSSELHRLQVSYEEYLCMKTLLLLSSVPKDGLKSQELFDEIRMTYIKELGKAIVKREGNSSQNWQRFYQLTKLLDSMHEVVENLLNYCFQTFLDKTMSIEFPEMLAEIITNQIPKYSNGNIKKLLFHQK
Chain of Peroxisome proliferator-activated receptor gamma (Homo sapiens) (P37231 whole entry, looked up): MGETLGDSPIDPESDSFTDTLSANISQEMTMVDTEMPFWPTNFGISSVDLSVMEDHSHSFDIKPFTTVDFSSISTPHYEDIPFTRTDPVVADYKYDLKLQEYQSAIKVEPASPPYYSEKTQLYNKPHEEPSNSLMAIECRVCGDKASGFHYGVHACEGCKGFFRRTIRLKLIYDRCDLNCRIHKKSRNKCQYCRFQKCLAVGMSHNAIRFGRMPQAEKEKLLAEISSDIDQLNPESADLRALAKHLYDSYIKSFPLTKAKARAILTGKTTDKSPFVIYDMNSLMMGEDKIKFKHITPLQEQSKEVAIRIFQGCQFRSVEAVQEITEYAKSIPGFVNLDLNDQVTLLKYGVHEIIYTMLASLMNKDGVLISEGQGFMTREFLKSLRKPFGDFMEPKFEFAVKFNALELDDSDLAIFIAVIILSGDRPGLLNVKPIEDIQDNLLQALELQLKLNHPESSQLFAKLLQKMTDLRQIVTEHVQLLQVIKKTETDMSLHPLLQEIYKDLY

Row | Compound | Potency [1] | Potency [2] | Potency [3] | activation [4] | Potency [5] | Potency [6] | Potency [7] | activation [8] [%] | outcome [9] | outcome [10]
1 | CC(=O)/C=C/C1C(C)=CCCC1(C)C (centres undefined) | inactive | inactive | inactive | -1.49% | inactive | – | – | – | – | –
2 | c1ccc2c(c1)Cc1ccccc1-2 | inactive | – | inactive | 2.83% | inactive | inactive | – | – | – | –
3 | CCCCN(CCCC)CCCC | inactive | inactive | – | -3.01% | inactive | inactive | inactive | – | – | –
4 | O=C(c1ccc(Cl)cc1)c1ccc(Cl)cc1 | – | inactive | inactive | 1.92% | inactive | – | – | 19.9 | inactive | inactive
5 | CCC(=O)OCCc1ccccc1 | inactive | inactive | – | -3.48% | inactive | inactive | inactive | – | – | –
6 | C/C=C/C=C/CCCCCCCO | inactive | – | inactive | – | inactive | inactive | inactive | – | – | inactive
7 | CNc1nc(=O)n(C2CCC(O)CC2)c(=O)n1C (centres undefined) | inactive | inactive | inactive | 1.92% | inactive | inactive | – | – | inactive | –
8 | O=C(OCCOCCOC(=O)c1ccccc1)c1ccccc1 | inactive | – | inactive | 0.877% | inactive | – | – | – | – | inactive
9 | CCCCCCCCCCCO | inactive | inactive | – | 1.01% | inactive | – | – | – | – | inactive
10 | N[C@@H]1[C@@H](O)[C@H](O)[C@@H](CO)O[C@H]1O | – | inactive | inactive | -3.01% | inactive | – | – | 9.13 | inactive | –
11 | CCCCCCCCCCO | inactive | – | inactive | 1.66% and 2.49% | inactive | – | inactive | – | – | inactive
12 | CC(C)c1cccc(C(C)C)c1 | inactive | inactive | – | – | – | – | inactive | – | – | inactive
13 | CC(C)c1ccc(C(C)C)cc1 | inactive | – | – | -6.39% | inactive | inactive | inactive | – | – | inactive
14 | NCCCCCCCCCCCC(=O)O | inactive | inactive | inactive | – | inactive | – | – | – | inactive | inactive
15 | CC(C)(C)c1cccc(C(C)(C)C)c1O | inactive | inactive | inactive | – | inactive | inactive | inactive | – | – | –
16 | OC1CCC(C2CCCCC2)CC1 (centres undefined) | inactive | inactive | inactive | 3.92% | – | – | inactive | – | – | inactive
17 | CC1(C)[C@@H](C=C(Cl)Cl)[C@@H]1C(=O)OCc1cccc(Oc2ccccc2)c1 | – | inactive | – | -0.529% | inactive | inactive | – | -22.2 | inactive | –
18 | CCCCNS(=O)(=O)c1ccccc1 | inactive | – | inactive | – | inactive | inactive | – | – | – | inactive
19 | CC(C)O.CC(C)O.CC(C)O.CC(C)O.[Ti] | inactive | inactive | inactive | – | inactive | – | inactive | – | – | inactive
20 | NNS(=O)(=O)c1ccc(Oc2ccc(S(=O)(=O)NN)cc2)cc1 | inactive | inactive | – | – | inactive | – | – | – | – | inactive
21 | CCCCOCCOCCOC(=O)CCCCC(=O)OCCOCCOCCCC | inactive | inactive | inactive | – | inactive | inactive | – | – | – | inactive
22 | C=Cc1ccccc1Br | inactive | inactive | – | -6.55% | inactive | inactive | inactive | – | inactive | inactive
23 | CCCCOCC(C)OCC(C)O (centres undefined) | inactive | inactive | inactive | – | inactive | – | – | – | – | inactive
24 | Cl[Si](Cl)(c1ccccc1)c1ccccc1 | inactive | inactive | inactive | -1.29% | inactive | inactive | 54.5 µM (active) | – | – | inactive
25 | Cn1c(=O)[nH]c(=O)n(C2CCCCC2)c1=O | inactive | – | – | -1.53% | inactive | inactive | – | – | inactive | inactive
26 | O=C(Cl)c1cc(Cl)cc(Cl)c1 | – | inactive | inactive | -0.691% | – | – | – | – | – | inactive
27 | CC1(C)C(=O)N(Cl)C(=O)N1Cl | – | – | inactive | – | inactive | inactive | – | – | – | inactive
28 | C[N+](C)(C)CC(O)CCl (centres undefined) | – | – | inactive | 0.454% | inactive | inactive | – | – | – | inactive
29 | CCC(C)(C)C1CCC(O)CC1 (centres undefined) | – | inactive | inactive | – | inactive | – | inactive | – | – | inactive
